Measurements from PubChem BioAssay (NCI).
Compounds without any hit were thinned out: in the full panel of roughly 79,000, 15% have a hit. A number with no mark means an inactive call. Active and inactive are the calls of the source. Rule as the data show it: active = growth inhibition above about 70%; inactive = the rest.

How the values were obtained:
[1] = NCI Yeast Anticancer Drug Screen. Data for the rad50 strain (AID 155);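 also: 0% = growth of vehicle-only cultures of the same strain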; conditions: S. cerevisiae rad50 strain growth inhibition; at 50.0 µM; hits give high values
How it was run: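 Vehicle-treated cultures provide the reference for the growth inhibition reported for compound-exposed, repair-deficient yeast.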

[2] = NCI Yeast Anticancer Drug Screen. Data for the mec2-1 strain (AID 157); conditions: S. cerevisiae mec2-1 strain, at 50.0 µM, hits give high values
How it was run: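 Using mec2-1 yeast: add compound, measure growth, express inhibition versus vehicle-treated cultures.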

[3] = NCI Yeast Anticancer Drug Screen. Data for the sgs1 mgt1 strain (AID 161);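 also: 0% = growth of cultures given vehicle only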; conditions: S. cerevisiae sgs1 mgt1 strain, at 50.0 µM, hits give high values
How it was run: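 Compounds are added to genetically altered yeast, and growth is compared with cultures given vehicle alone to give percent inhibition.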

[4] = NCI Yeast Anticancer Drug Screen. Data for the cln2 rad14 strain (AID 165);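 also: 0% = growth equal to vehicle treated cultures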; conditions: S. cerevisiae cln2 rad14 strain, at 50.0 µM, hits give high values
How it was run: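 Yeast strain cln2 rad14, bearing defects in cell cycle control and DNA repair, serves as the test system; values reflect growth inhibition compared with vehicle.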

[5] = NCI Yeast Anticancer Drug Screen. Data for the bub3 strain (AID 167); conditions: S. cerevisiae bub3 mutant strain, at 50.0 µM, hits give high values
How it was run: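 Mutant yeast screening strain plus compound; vehicle-treated cultures serve as the 0% inhibition reference.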

[6] = NCI Yeast Anticancer Drug Screen. Data for the mlh1 rad18 strain (AID 175); conditions: S. cerevisiae mlh1 rad18 strain growth inhibition; at 50.0 µM; hits give high values
How it was run: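 Steps: expose repair-defective yeast to compound; measure growth; express inhibition against vehicle-treated controls.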

SMILES | growth inhibition [1] | growth inhibition [2] | growth inhibition [3] | growth inhibition [4] | growth inhibition [5] | growth inhibition [6]
C=C1CCCCCCCCCCC12SCCCS2 | -42.1% | 7.6% | -25.7% | -11.9% | 20% | -26.6%
CC(=O)OC1CC2(C)OC(Cc3ccccc32)O1 (stereo not given) | -37.2% | -3.05% | -58.6% | 4.4% | -23.1% | -43.5%
CCOC(=O)c1ccc(NCc2nc3c([nH]2)c(=O)n(C)c(=O)n3C)cc1 | -0.95% | -1.45% | -1.35% | -54.1% | -14.2% | 1.65%
Cc1ncc(CN2CSC(CCO)C2C)c(N)n1 (stereo not given) | 32.6% | 8.4% | 27.2% | 16.8% | 17.4% | 43.1%
N#CC(NC12CC3CC(CC(C3)C1)C2)c1ccccc1C(F)(F)F (stereo not given) | -18.6% | 7.3% | -30.9% | 10.4% | -30.1% | -12.9%
O=C(OC[P+](c1ccccc1)(c1ccccc1)c1ccccc1)c1ccccc1 | 44% | 47.1% | 44.9% | 33.8% | 38.6% | 81.2% (active)
CN1CCC(O)(C(C)(C)C)CC1 | -5.05% | -5.15% | 3.65% | 10.9% | -3.7% | -68.9%
NC(=O)Cc1[nH]ccc1C(=O)O | 9.4% | -9.75% | -0.05% | -18.6% | -4.15% | 12.1%
Oc1cccc(NCNC2Nc3ccccc3N2)c1 | 6.5% | 14.7% | -1.4% | -11.1% | 9.7% | 13.6%
NC1=NN(c2ccccc2)C(=O)C1C(=O)C(=O)Nc1ccc(Cl)c(Cl)c1 (stereo not given) | -6.4% | -23.8% | 11.8% | 0.15% | 12.2% | -6.2%
CCCCCCC1CCC(=O)CC1 | 31.9% | 4.3% | -14.6% | -10.1% | -7.3% | 34.5%
O=c1cc(-c2ccc(F)cc2)oc2ccccc12 | 40% | -7.45% | -9.05% | 0.95% | 13.7% | 30.4%
COc1ccc(CCNC(=O)c2ccc(CSc3ccc(Cl)cc3)o2)cc1OC | 34.5% | 24.1% | 37.6% | 50.5% | 42.8% | 25.1%
COc1ccc(NC(C)=O)c(C(=O)CCNC(C)=O)c1 | -5.85% | -15.4% | -31.1% | -7.4% | -40% | -23.4%
CCOc1ccc(NC(=O)C2=C(C)NC(C)=C(C(=O)Nc3ccc(OCC)cc3)C2c2ccc(O)c(OC)c2)cc1 | -17.4% | 3% | -14.8% | -16.4% | 16% | -8.1%
c1ccc(-c2ccc3ncccc3c2)cc1 | -17.9% | 3.5% | 5.05% | -34.4% | -0.4% | 2.3%
C=CCCCCCCCCC(=O)N(CC#N)CC(C)C | 79.1% (active) | 82% (active) | 91.5% (active) | 76% (active) | 87.2% (active) | 91.5% (active)
Cc1cc(C(=O)O)c(C(=O)O)c(=O)[nH]1 | 0.6% | 5.8% | 0.3% | 7.1% | -1.05% | -13.9%
NC(=O)n1ccc(CC(O)(C(F)(F)F)C(F)(F)F)n1 | -13.2% | 44% | -2.55% | 55.1% | 2.35% | 22.4%
Cc1cccc(Oc2ccc(C(F)(F)F)cc2[N+](=O)[O-])c1C | -32.2% | -2.15% | 2.55% | -45.4% | 45.3% | -15.2%

SMILES | growth inhibition [1] | growth inhibition [2] | growth inhibition [3] | growth inhibition [4] | growth inhibition [5] | growth inhibition [6]
COC(=O)C1=C(C(=O)OC)C23CC4CCC2(C(=O)C1O3)C4(C)C (stereo not given) | 36.4% | 18% | 23% | 8.65% | 21.5% | -5.15%
C/C(CC(=O)Nc1ccc(C)c(C)c1)=N\N(c1ccccc1)c1ccccc1 | -16.6% | -13.8% | -27% | -3.4% | -17.6% | -20.5%
CC1(c2cccc3c2C2(O)C=CC4(CCC32)OCCO4)OCCO1 (stereo not given) | -59.4% | -41.2% | -55.8% | -27.6% | -61.1% | -26%
CCn1c2ccc(C(=O)CCCN(C)C)cc2c2cc(C(=O)CCCN(C)C)ccc21 | 5.15% | -33.3% | 8.5% | 4.05% | 14.2% | -21.9%
CCOCC(OCC)OCC | -4.1% | 0.45% | -2.55% | 22.9% | -5.45% | 6.7%
CN(C)c1ccc(C=O)cc1[N+](=O)[O-] | 2.75% | 6.25% | -10.8% | -31.8% | -6.9% | -5.9%
COc1ccc(/C(=N/NS(=O)(=O)c2ccc([N+](=O)[O-])cc2)C2COC(=O)C2)cc1OC (stereo not given) | 6.15% | -9% | 3.25% | -13.4% | 14% | 2.25%
CC1(C)CSC(C)(C)C(=O)N1 | 4.9% | -1.95% | -3.6% | -6.85% | -2.2% | -1.1%
Brc1nc(-[n+]2ccccc2)[n-]c1Br | -0.75% | 3.75% | -13.9% | -60.5% | 1.5% | 1.4%
COc1ccc(-c2cc(-c3ccc(C)cc3)n(C3OC(COC(C)=O)C(OC(C)=O)C(OC(C)=O)C3OC(C)=O)c(=S)c2C#N)cc1 (stereo not given) | -10.6% | -11.2% | -10.3% | 16.9% | -2% | 4.4%
O=C(Nn1c(-c2ccccc2)nc2ccccc2c1=O)c1cccc([N+](=O)[O-])c1 | -27.8% | -33.9% | -14.2% | 5.5% | 23.8% | 3.85%
CC1(C)OC1(C(=O)C=[N+]=[N-])c1ccccc1 (stereo not given) | -14.8% | -17.8% | -23.9% | -15.8% | -13.6% | -29.4%
CC1(C)C=Cc2c(ccc3[nH]c4occc4c(=O)c23)O1 | 23.4% | -21.8% | -16.8% | 14.2% | 11.4% | -0.3%
COc1ccccc1-n1c(NN)nc2ccc(Br)cc2c1=O | 55.6% | 13.4% | 27.4% | 13.2% | 27.2% | -12.4%
COCC(=O)C(C(C)=O)C(c1ccncc1)C(C(C)=O)C(=O)COC (stereo not given) | -7.75% | 14.9% | 6.85% | -10.2% | -1.6% | -20.4%
c1ccc2c(c1)SCCc1nncn1-2 | -6.6% | 7.3% | -1.4% | -24.4% | 8.5% | 4.95%
COC(=O)C1OC(O[C@H]2CC[C@]3(C)[C@H]4CC=C5[C@@H]6CC(C)(C)CC[C@]6(C(=O)OC)[C@H](O)C[C@@]5(C)[C@]4(C)CC[C@H]3C2(C)C)C(O)C(O)C1O (stereo not given in full) | 14.4% | 37.6% | 26.6% | 26.4% | 21.4% | 33.4%
CC[N+](C)(CC)CCOC(=O)c1ccccc1Oc1ccc(C)cc1 | 23.1% | -2.45% | 7.8% | -11.8% | -2.1% | 0.9%
CC(=O)N(C(=O)CC(=O)N1N=C(c2ccccc2)C(N=Nc2ccccc2[N+](=O)[O-])C1=O)c1ccc(Cl)cc1 (stereo not given) | -4.3% | -21.8% | -0.2% | -37% | -27.2% | -19%
COC(=O)C(Cc1ccccc1)NP(=O)(O)OCC1OC(n2cc(I)c(=O)[nH]c2=O)CC1O (stereo not given) | -11.8% | -2.65% | -15.2% | -10.5% | -10.1% | 0.85%
